{"source": "PubChem BioAssay (NCATS)", "note": "Results filed as inconclusive are left out. Calls of active or inactive are those of the source. Calls come from the whole dose curve; as a rule, active = well fitted cell-killing curve with a large enough effect; inconclusive = small, poorly fitted or top-dose-only effect, or effect the other way; inactive = flat fitted curve, though single readings scatter.", "data": [{"assay": "S16 Schwann cell viability assay (CellTiter-Glo assay) (AID 624031);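 note: native untransfected S16 rat Schwann cells; cellular ATP luminescence as a viability measure; nearly all actives have a fitted effect of over 70% in size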", "settings": "S16 rat Schwann cells viability, 24 h; series mostly up to 57.5 µM", "from_the_text": "Charcot-Marie-Tooth-Association [CMTA]\nNational Center for Advancing Translational Sciences [NCATS]\nCharcot-Marie-Tooth (CMT) disease was first characterized by Jean-Martin Charcot and Pierre Marie in France and, independently, by Howard Henry Tooth in England in 1886. CMT is one of the most common inherited neurological diseases, affecting approximately 1 in 2,500 Americans. […] The most prevalent type of CMT is known as CMT1A and caused by a duplication of the PMP22 gene which leads to over-expression of this protein. PMP22 is a glycosylated intrinsic membrane protein accounting for 2-5% of the myelin protein content, and its over-expression results in demyelination and subsequently axonal loss.\nA pair of cellular transcription-based assays was developed in the S16 rat Schwann cell lines (Hai, M., et al., 2002) stably transfected with orthogonal reporters - firefly luciferase (Fluc) and beta-lactamase (beta-Lac) - whose expression is driven by an intronic regulatory element of the PMP22 gene (Jones, E.A., et al., 2011) to recapitulate endogenous expression of PMP22. A comprehensive library of approved drugs, the NCGC Pharmaceutical Collection (Huang, R., et al., 2011), was screened in the cross-validating platform of the orthogonal reporter assays to identify drug modulators inhibitory towards PMP22 expression.\nA set of counter-screens was devised to address non-specific activity of the library. An ATP-dependent CellTiter-Glo assay (developed by Promega Corp) was utilized to control cell viability. In addition, biochemical Fluc enzyme assay was performed to assess direct inhibition of the Fluc enzymatic activity.\nHai, M., Muja, N., DeVries, G.H., Quarles, R.H. and Patel, P.I. Comparative analysis of Schwann cell lines as model systems for myelin gene transcription studies. J Neurosci Res, 2002. 69(4): pp 497-508\nHuang, R., Southall, N., Wang, Y., Yasgar A., Shinn P., Jadhav, A. , Nguyen, D.-T. and Austin, C.P., The NCGC pharmaceutical collection: a comprehensive resource of clinically approved drugs enabling repurposing and chemical genomics. Sci Transl Med, 2011. 3(80): p. 80ps16.\nNative S16 cells were seeded in white solid-bottom 1536 well plates at between 500-750 cells/6uL in DMEM medium containing 10% FBS, w/o phenol red. After overnight incubation at 37 degree Celsius/5% C02, 23 nL of compounds or DMSO were delivered to each well using a pin tool, followed by 24h-incubation at 37 degree Celsius/5% C02. Then one volume of CellTiter-Glo assay reagent (Promega) was added to each well for cell viability measured by a ViewLux plate reader (PerkinElmer). The % activity was determined by normalizing to the average readings from wells containing no cells relative to DMSO-treated cells (0% Activity). The concentration-effect curves were then classified based on curve quality (r2), response magnitude and degree of measured activity.", "values": [{"smiles": "O=C(N/N=C/c1ccc([N+](=O)[O-])o1)c1cc([N+](=O)[O-])cc([N+](=O)[O-])c1O", "outcome": "inactive"}, {"smiles": "CC(C)c1cccc(C(C)C)c1O", "outcome": "inactive"}, {"smiles": "O=P1(N(CCCl)CCCl)NCCCO1", "note": "(stereo not given)", "outcome": "inactive"}, {"smiles": "O=c1oc2ccccc2c(O)c1Cc1c(O)c2ccccc2oc1=O", "outcome": "inactive"}, {"smiles": "Clc1ccc(C(c2ccc(Cl)cc2)C(Cl)(Cl)Cl)cc1", "outcome": "inactive"}, {"smiles": "CN1C(=O)CC(=O)N(c2ccccc2)c2cc(Cl)ccc21", "outcome": "inactive"}, {"smiles": "Nc1ccc([As](=O)(O)O)cc1", "outcome": "inactive"}, {"smiles": "COc1cccc([C@@]2(O)CCCC[C@@H]2CN(C)C)c1", "outcome": "inactive"}, {"smiles": "Oc1ccc(Cl)cc1", "outcome": "inactive"}, {"smiles": "CCCCC/C=C\\C/C=C\\C/C=C\\C/C=C\\CCCC(=O)NCC(=O)O", "activity change, negative = cytotoxicity": "-23.3% [at 5.34 µM] (inactive)"}, {"smiles": "C=C(C)[C@H]1CN[C@H](C(=O)O)[C@H]1CC(=O)O", "outcome": "inactive"}, {"smiles": "COc1ccc2c(c1)C13CCCC[C@@H]1C(C2)N(C)CC3", "note": "(stereo not given in full)", "outcome": "inactive"}, {"smiles": "CCCCCCCCCC(=O)O[C@H]1CC[C@H]2[C@@H]3CCC4=CC(=O)CC[C@@H]4[C@H]3CC[C@]12C", "outcome": "inactive"}, {"smiles": "CCOP(=S)(OCC)Oc1ccc2c(C)c(Cl)c(=O)oc2c1", "outcome": "inactive"}, {"smiles": "CN1C(=O)CCS(=O)(=O)C1c1ccc(Cl)cc1", "note": "(stereo not given)", "outcome": "inactive"}, {"smiles": "CN1C(=O)NC(=O)C(C)(C2=CCCCC2)C1=O", "note": "(stereo not given)", "outcome": "inactive"}, {"smiles": "O=C1CN=C(c2ccccc2)c2cc([N+](=O)[O-])ccc2N1", "outcome": "inactive"}, {"smiles": "C[C@]12CCC(=O)C=C1CC[C@@H]1[C@@H]2CC[C@]2(C)C(=O)CC[C@@H]12", "outcome": "inactive"}, {"smiles": "Cc1nnc2n1-c1ccc(Cl)cc1C(c1ccccc1)=NC2", "outcome": "inactive"}, {"smiles": "CCC1(CC)C(=O)C=CNC1=O", "outcome": "inactive"}, {"smiles": "O=C(O)CCCc1ccc(N(CCCl)CCCl)cc1", "outcome": "inactive"}, {"smiles": "CN1C(=O)COc2c(C(=O)NC3CN4CCC3CC4)cc(Cl)cc21", "note": "(stereo not given)", "outcome": "inactive"}, {"smiles": "NCCc1ccc(O)cc1", "outcome": "inactive"}, {"smiles": "CC(C)(C)c1ccc(O)cc1", "outcome": "inactive"}, {"smiles": "COP(=S)(OC)Oc1ccc(S(=O)(=O)N(C)C)cc1", "outcome": "inactive"}, {"smiles": "COP(=S)(OC)SCN1C(=O)c2ccccc2C1=O", "outcome": "inactive"}, {"smiles": "NC(=O)c1cc([N+](=O)[O-])cc([N+](=O)[O-])c1", "outcome": "inactive"}, {"smiles": "COC(=O)C(c1ccccc1)C1CCCCN1", "note": "(stereo not given)", "outcome": "inactive"}, {"smiles": "CCC1(c2ccccc2)C(=O)N(COC)C(=O)N(COC)C1=O", "outcome": "inactive"}, {"smiles": "CC(C)(C)NCC(O)c1cc(Cl)c(N)c(C(F)(F)F)c1", "note": "(stereo not given)", "outcome": "inactive"}, {"smiles": "Cc1ncsc1CCCl", "outcome": "inactive"}, {"smiles": "CNC(C)(C)Cc1ccccc1", "outcome": "inactive"}, {"smiles": "NNc1ccccc1", "outcome": "inactive"}, {"smiles": "CCCC(C)(COC(N)=O)COC(N)=O", "outcome": "inactive"}, {"smiles": "COc1c2c(cc3c1OCO3)CCN(C)C2", "outcome": "inactive"}, {"smiles": "O=C1OC(c2ccc(O)c(S(=O)(=O)O)c2)(c2ccc(O)c(S(=O)(=O)O)c2)c2c(Br)c(Br)c(Br)c(Br)c21", "outcome": "inactive"}, {"smiles": "CCC(C)(C)c1ccc(O)cc1", "outcome": "inactive"}, {"smiles": "CN1C(=O)C(O)N=C(c2ccccc2)c2cc(Cl)ccc21", "note": "(stereo not given)", "outcome": "inactive"}, {"smiles": "COc1ccc2c(c1OC)C(=O)O[C@H]2[C@@H]1c2cc3c(cc2CCN1C)OCO3", "outcome": "inactive"}, {"smiles": "COC1CC(=C(c2cccs2)c2cccs2)C[N+](C)(C)C1", "note": "(stereo not given)", "outcome": "inactive"}]}]}
